GPR151 activ: activates the human receptor GPR151; Q8TDV0; PathHunter beta-arrestin GPR151 cells, luminescence; activation, % at 11.2 µM; actives 1% (n = 650,000); AID 1508602; in the data active means activation above about 4.9%;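 further: 0% = median of compound wells and 100% = cells with positive control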
TEAD-YAP inh: TEAD-YAP interaction inhibition; inhibition, % at 9.12 µM; HEK-TIYL cells, TEAD-Gal4/YAP UAS-luciferase luminescence; actives 1.4% (n = 640,000); AID 1259422; in the data active means inhibition above about 32%;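 further: 0% = median of test compound wells and 100% = reference inhibitor wells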
MITF primary: blocks human microphthalmia-associated transcription factor; O75030; AlphaScreen MITF homodimerization, bead proximity signal; inhibition, % at 2.6 µM; actives 0.91% (n = 650,000); in the data active means inhibition above about 50%;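 further: 0% = vehicle wells with protein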
FBW7 activator: human FBW7 E3 ligase activation, primary screen. AlphaScreen FBW7–phospho-cyclin E peptide binding, activator screen. normalized activity (activation), % at 26.1 µM. actives 0.13% (n = 650,000). AID 1259310; in the data active means normalized activity above about 1.9%;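 further: purified mutant Fbw7 with reduced substrate affinity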
GPR151 conf act: confirmation of human GPR151 activators; 6,700 tested, under 10 active; activation, % at 11.2 µM; shares compounds with GPR151 activ; GPR151 PathHunter beta-arrestin cells, luminescence, 90 min; % of EA-reagent control over plate median;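 active means mean percent activation across replicates above the confirmation screen cutoff of 4.91%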
GPR119 ag: activates human GPR119 in a GPR151 counter-screen; GPR119 PathHunter beta-arrestin cells, luminescence, 90 min; 0 = compound-well median, 100 = enzyme-acceptor control; shares compounds with GPR151 activ; activation, % at 11.2 µM; actives 0.3% (n = 6,700); AID 1508611;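 active means mean percent activation in the counterscreen above 29.09%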;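 further: counterscreen on off-target GPR119 to flag nonselective hits from the GPR151 activator screen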
Numbers without * were called inactive; / = no result given. The list is not random: actives were taken first. Their share in the collection is about 3.4%.

SMILES | GPR151 activ | TEAD-YAP inh | MITF primary | FBW7 activator | GPR151 conf act | GPR119 ag
CCOc1cc(/C=C(\C#N)C(=O)c2ccccc2)ccc1OCCn1c([N+](=O)[O-])cnc1C | 8.9* | -8 | 5 | 0 | -1 | 0
CCOc1ccc(-c2nn3c(COc4ccccc4)nnc3s2)cc1 | 0 | 5 | 4 | 0 | / | /
O=C(NCCCNc1ccc([N+](=O)[O-])cc1)c1ccc(F)cc1 | 5.7* | 8 | -16 | 0 | -1 | -5
COc1ccc(/C=C(/NC(=O)/C=C/c2ccccc2)C(=O)NCCCO)cc1 | 1 | 1 | -7 | 0 | / | /
CN(c1ccc(Br)cc1)S(=O)(=O)c1cc2c(cc1Cl)NC(=O)CO2 | 2 | 1 | 8 | 0 | / | /
CCOC(=O)c1cc2sccc2n1CCCC#N | 1 | 10 | -1 | 0 | / | /
CC(=O)c1ccc(NC(=O)CN2C(=O)CC(c3ccco3)Sc3ccccc32)cc1 (centres undefined) | -1 | -4 | 5 | 0 | / | /
CCN1/C(=C\C(C)=O)Sc2ccc3ccccc3c21 | -1 | -1 | 11 | 0 | / | /
CCOC(=O)N1CCN(C(=O)Cn2nnnc2CN(C)C(C)C)CC1 | 5.2* | 6 | -6 | 0 | -1 | -5
COCc1cc(C)nc2sc3c(c12)NC(c1ccco1)N(Cc1ccccc1)C3=O (centres undefined) | 0 | -12 | 8 | 0 | / | /
COc1ccc(N2C(N)=C(C#N)C(c3ccsc3)C3=C2CCCC3=O)c(OC)c1 (centres undefined) | -1 | 16 | 9 | 1 | / | /
COc1ccc(CC(=O)Nc2cc(Cl)ccc2C(=O)O)cc1 | 5.6* | 0 | -7 | 0 | 0 | -7
CN(C)c1ccc(N2C(=O)CC(NC34CC5CC(CC(C5)C3)C4)C2=O)cc1 (centres undefined) | 2 | 0 | -2 | 0 | / | /
CC(=O)N1c2ccc(S(=O)(=O)N3CCCC3C(=O)Nc3nc(C)cs3)cc2CC1C (centres undefined) | 5.0* | 10 | 5 | 0 | 0 | 2
Cn1c(SCC(=O)c2cccc(Br)c2)nnc1-c1ccccn1 | 4.9* | -2 | -2 | 0 | 0 | 2
Cc1ccn2cc(-c3ccc(NC(=O)c4ccc(Br)cc4)cc3)nc2n1 | 5.8* | 2 | -4 | 0 | -1 | -14
COc1ccccc1N1CCN(C(=O)c2cnc(N3CCN(c4ncccn4)CC3)c3ccccc23)CC1 | 5.3* | 24 | 6 | 0 | 2 | 14
NNC(=O)CCCNS(=O)(=O)c1ccc([N+](=O)[O-])cc1 | 5.7* | 0 | 0 | 0 | 1 | 6
O=C1N/C(=C\c2cc3c(cc2Br)OCO3)C(=O)N1c1ccccc1 | 1 | 6 | 5 | 0 | / | /
CCOc1ccc(S(=O)(=O)NCC2CCN(Cc3cccs3)CC2)cc1 | 0 | 9 | -2 | 0 | / | /
CCN(CC)C(=O)COc1cc2oc(=O)c(CC(=O)OC)c(C)c2cc1Cl | 7.1* | -4 | 4 | 0 | 0 | -2
O=C(c1ccc(Cl)cc1)c1conc1C(=O)c1cccs1 | -1 | 8 | 8 | 0 | / | /
CCOC(=O)N1CCN(c2c(NCc3cccnc3)c(=O)c2=O)CC1 | -1 | 3 | -6 | 0 | / | /
COC(=O)c1cccc(-n2c(C)cc(/C=C(/C#N)C(=O)NCc3ccco3)c2C)c1 | 0 | 21 | 18 | 0 | / | /
c1ccc(-c2nc(-c3ccncc3)cc(N3CCCCC3)n2)cc1 | -1 | 8 | 3 | 0 | / | /
SMILES | GPR151 activ | TEAD-YAP inh | MITF primary | FBW7 activator | GPR151 conf act | GPR119 ag
O=[N+]([O-])c1ccc(N2CCN(c3ncnc4c3c(-c3ccccc3)cn4-c3ccc(Br)cc3)CC2)cc1 | 5.0* | -2 | -2 | 0 | 0 | 0
O=C1N[C@H](CO)C(=O)N2C[C@@H](NCc3nc(-c4ccc(F)cc4)cs3)C[C@@H]12 | 7.7* | 11 | -1 | 0 | 0 | 10
CNS(=O)(=O)c1cccc(C(=O)OCC(=O)c2cc(C)n(Cc3ccco3)c2C)c1 | -1 | -27 | -5 | 1 | / | /
NS(=O)(=O)c1ccc(Nc2nccc(NC3CCN(C(=O)c4ccccc4Oc4ccccc4)CC3)n2)cc1 | -1 | 3 | 13 | 0 | / | /
Cc1ccc(C)c(Oc2coc3cc(OCc4ccc(F)cc4)ccc3c2=O)c1 | 0 | -4 | 20 | 0 | / | /
O=C(Nc1ccc2c(c1)OCO2)c1cccc(Nc2ccc3ncccc3c2)n1 | 6.3* | -13 | 17 | 0 | -1 | -9
CN(CC(=O)NCc1ccccn1)S(=O)(=O)c1ccc(F)cc1 | -1 | -1 | 10 | 0 | / | /
Cc1c(Cl)cccc1NC(=O)CCCn1c2ccccc2c(=O)c2ccccc21 | -1 | -3 | 14 | 0 | / | /
O=C(Cn1cnc2sc3c(c2c1=O)CCCC3)NCc1ccccn1 | 1 | 8 | 11 | 0 | / | /
Cc1ccc(NC(=O)Cn2nnc(-c3ccccc3NC(=O)c3cccc(C)c3)n2)cc1 | 5.0* | 10 | -4 | 0 | 1 | -3
Cc1nccn1CC(=O)NCCN1Cc2ccccc2OC(c2ccccc2F)C1 (centres undefined) | 0 | 6 | -7 | 0 | / | /
Cc1cccc(CN2C(=O)C3CCCN3c3ccc(C#N)cc32)c1 (centres undefined) | 9.4* | -5 | 0 | 0 | 0 | -7
CC(=O)Nc1ccc(Nc2nc(Nc3nc4ccccc4n3C)nc3nc[nH]c23)cc1 | -1 | -1 | 8 | 0 | / | /
COc1ccc(NS(=O)(=O)c2ccc3c(c2)CC(=O)N3)c(OC)c1 | -1 | 0 | 24 | 1 | / | /
O=C1CCC(c2sc(Cl)c(Cl)c2Cl)=NN1c1ccccc1 | 12* | -4 | 4 | 0 | 0 | -5
O=S(=O)(c1ccc(S(=O)(=O)n2cnc3ccccc32)cc1)N1CCCC1 | 6.0* | 4 | 3 | 0 | 1 | 1
COc1cc(Nc2nc(SCc3ccc(F)cc3)nc3ccccc23)cc(OC)c1 | 5.0* | -14 | 5 | 0 | 0 | 12
O=C(c1ccc(Cl)cc1)c1cc(NC(=O)c2cc(Br)cc(Br)c2O)ccc1Cl | 8.2* | 7 | 3 | 0 | 1 | -3
C=CCn1c(-c2ccccc2)cnc1SCC(=O)Nc1ccccc1 | 0 | 23 | 15 | -1 | / | /
CCC(C(=O)O)n1c(O)c(/C=C2\C=Nc3ccccc32)sc1=S (centres undefined) | 9.1* | 3 | 13 | 0 | 1 | 12
Cc1ccc(C(=O)N/N=C\C(Br)=C\c2ccccc2)cn1 | 5.8* | -19 | -4 | 0 | 0 | -1
COc1ccc(/C=C2\SC(N3CCN(Cc4ccccc4)CC3)=NC2=O)c(OC)c1 | 0 | -7 | 6 | 0 | / | /
COC(=O)c1c(NC(=O)/C=C\C(=O)O)sc(C)c1C | 14* | -1 | 21 | 0 | -1 | 3
